# Test results as given in PubChem BioAssay (NCATS).
# Activity calls are given as the source filed them. Calls follow the shape of the dose curve; as a rule, active = well fitted curve in the direction sought with a large enough effect; inconclusive = small, poorly fitted or top-dose-only effect, or another doubt; inactive = no such curve, though single readings can be large or run the other way.
# Test: HepG2 viability counterscreen (readout 2: ATP content) against the NCATS DSHEA and TCM libraries (AID 1794840);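 also: HepG2 cells exposed to substances for about 24 h; 0% is about no effect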
# Settings: ATP content luminescence; series mostly up to 27.3 µM; activity change, negative = cytotoxic: at the top concentration
# Procedure, shortened: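 1,000 HepG2 cells/well, 4 h attach; compounds ~24 h, 37C/5% CO2. Readout 1: GF-AFC 25 uM final, 30 min, fluorescence 380/510 nm. Readout 2: CellTiter-Glo, 30 min RT, luminescence.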
row,Compound,"activity change, negative = cytotoxic"
1,O=C(/C=C/c1ccc(O)c(O)c1)O[C@@H]1CC(C(=O)O)=C[C@@H](O)[C@H]1O,10.8% (inactive)
2,CC(C)=CCCC(C)(OC1OC(COC2OC(CO)C(O)C2O)C(O)C(O)C1O)C1CCC2(C)C1C(O)CC1C3(C)CCC(OC4OC(CO)C(O)C(O)C4OC4OC(CO)C(O)C(O)C4O)C(C)(C)C3CCC12C (configuration not stated),3.37% (inactive)
3,CC[C@H](CC[C@@H](C)[C@H]1CCC2C3CCC4C[C@@H](O)CC[C@]4(C)C3CC[C@@]21C)C(C)C (some centres not stated),-8.53% (inactive)
4,O=C(O)CC(O)(C(=O)O)C(O)C(=O)O (configuration not stated),4.48% (inactive)
5,CCCCCC(=O)CC,-3.6% [at 82.8 µM] (inactive)
6,C=C1CC[C@H](O)C/C1=C\C=C1/CCC[C@]2(C)[C@@H]([C@H](C)CC[C@H](C)C(C)C)CC[C@@H]12,-0.811% (inactive)
7,CC1(C)C2CCC1(C)C(O)C2 (configuration not stated),-0.747% (inactive)
8,O[C@@H]1[C@@H](O)[C@H](OC/C=C/c2ccccc2)O[C@H](CO[C@@H]2OC[C@H](O)[C@H](O)[C@H]2O)[C@H]1O,-1.94% (inactive)
9,CC(=O)O[C@H]1[C@H](O[C@H]2CC[C@]34C[C@]35CC[C@]3(C)[C@@H]([C@@]6(C)CC[C@@H](C(C)(C)O)O6)[C@@H](O)C[C@@]3(C)[C@@H]5C[C@H](O[C@@H]3O[C@H](CO)[C@@H](O)[C@H](O)[C@H]3O)[C@H]4C2(C)C)OC[C@@H](O)[C@@H]1O,-0.315% (inactive)
10,OCC1=C[C@@H](O)[C@@H]2C=CO[C@@H](OC3O[C@H](CO)[C@@H](O)[C@H](O)[C@H]3O)[C@H]12 (some centres not stated),8.64% (inactive)
11,CCCCCCCCCC=O,2.1% [at 46.6 µM] (inactive)
12,CC(=O)OC1CC2CCC1(C)C2(C)C (configuration not stated),1.96% (inactive)
